# Assay outcomes (PubChem)
# Compounds with a hit are over-represented: about 19% of the library has one in this group of screens.
# SARS PLpro yeast: blocks SARS-CoV papain-like protease in a yeast assay; S. cerevisiae expressing SARS-CoV PLpro, growth rescue; Potency, µM (titrated, usually from 32.9 µM), without a hit: at the highest dose activity, positive = growth rescue, actives largely listed as activators; 330,000 compounds, 0.19% hits; AID 485353; calls by dose curve; further: potency means the concentration at half of the fitted maximal effect; 0% is about no effect; nearly all actives have a fitted effect of over 55% in size
# CHX counter: counter-screen for Shiga toxin inhibitors: cycloheximide protein synthesis inhibition; cell reporter, cycloheximide protein synthesis inhibition counterscreen; max response, %; 300,000 compounds, 12% hits; AID 2314; in the data active means max response mostly above about 13%, no sharp cut-off; inactive means mostly below about 14%; further: read at 38.3 µM for the half of the compounds with a filed dose; 0% is about no effect
# AMA1-RON2 inh: inhibitors of Plasmodium falciparum AMA1-RON2 interaction | 360,000 compounds, 0.2% hits | Potency, µM (top dose mostly 58.2 µM), for inactives: at the top dose activity change, negative = inhibition, actives largely listed as inhibitors | AlphaScreen AMA1-biotinylated RON2 peptide binding;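 further: potency means the concentration at half of the fitted maximal effect; 0% = vehicle wells and -100% = peptide control; nearly all actives have a fitted effect of over 45% in size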
#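 AMA1 (3D7) with his tag at 25 nM final met compounds first, then biotinylated RON2 peptide at 25 nM; detection used donor plus acceptor beads, 10 µg/mL apiece, read by AlphaScreen after 30 min at room temperature.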
# Shiga toxin inh: blocks Shiga toxin action in Vero cells | Vero cells, Shiga toxin protein synthesis inhibition reporter | AID 2315 | inhibition, % at 38.7 µM | 290,000 compounds, 9.2% hits; in the data active means inhibition mostly above about 28%, no sharp cut-off; inactive means mostly below about 43%; further: 0% is about no effect
# Pf growth 96h: P. falciparum growth inhibition at 96 hours. 320,000 compounds, 6.9% hits. Potency, µM (doses to about 28.7 µM), without a hit: top-dose activity change, negative = inhibition, most hits filed as inhibitors. P. falciparum luciferase reporter growth, 96 h; further: potency means the concentration at half of the fitted maximal effect; on the % scale 0 is the no-effect control and ±100 the full control effect
#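 Compounds incubated with erythrocytes infected by luciferase-expressing P. falciparum (2% hematocrit, 0.05% parasitemia final) for 96 hours, 37 C in 5% CO2. Growth inhibition scored as decreased luciferase luminescence.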
# Pf growth 48h: P. falciparum growth inhibition at 48 hours (one generation). Potency, µM (titrated, usually from 28.7 µM), without a hit: top-dose activity change, negative = inhibition, hits mostly inhibitors. P. falciparum luciferase growth in erythrocytes, 48 h. AID 504832. 310,000 compounds, 5.9% hits; further: potency means the concentration at half of the fitted maximal effect; on the % scale 0 is the no-effect control and ±100 the full control effect
#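 Growth was read as firefly luciferase luminescence after a 48 h, 37 C, 5% CO2 exposure of compounds to reporter-bearing P. falciparum cultures (0.1% parasitemia, 2% hematocrit final) in Albumax-supplemented RPMI 1640.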
# * marks the source's active call; other numbers are inactive results; ? = inconclusive; / = no result shown; + = active, no number; ! = repeats disagree. Unless noted, the call rests on the fitted dose curve; in most records, active means well fitted curve in the direction sought with a large enough effect; inconclusive means small, poorly fitted or top-dose-only effect, or another doubt; inactive means no such curve, though single readings can be large; an effect the other way counts as inactive or inconclusive.
SMILES,SARS PLpro yeast,CHX counter,AMA1-RON2 inh,Shiga toxin inh,Pf growth 96h,Pf growth 48h
CCOC(=O)C1=CCC(c2cccn2C(=O)OC(C)(C)C)N(S(=O)(=O)c2ccc(C)cc2)C1 (stereo not drawn),/,/,-22%,/,/,/
C=CCOc1ccccc1/C=N/NC(=O)c1ccc(Cl)cc1Cl,-20%,8,0%,16,-9%,4%
CN(C)C(=O)c1cc(-c2ccccc2)no1,0%,22*,-11%,53*,50%,49%
Cc1cccc(C(=O)NC(C(=O)Nc2cccc(S(=O)(=O)N3CCCC3)c2)C(C)C)c1 (stereo not drawn),-3%,/,-8%,/,?,?
CCCNC(=O)C1(C)CCCN(C(=O)c2cc3ccccc3s2)C1 (stereo not drawn),/,/,9%,/,/,/
Cc1cc(N2CCCC2=O)cc(C)c1S(=O)(=O)NCCOc1ccc(C(C)(C)C)cc1,-9%,-5,-5%,0,?,13µM*
O=C(Nc1ccncc1)c1ccccc1Cl,-1%,13,12%,37*,?,35%
CCOc1ccc(NC(=O)c2ccc(NS(=O)(=O)c3cccs3)cc2)cc1,5%,10,-11%,21,0.83µM*,-3%
COc1cccc(NC(=O)CN(C)C(=O)CCCc2nc3ccccc3s2)c1,2%,/,11%,/,?,-4%
CC(C)(C)NCc1cc(Cl)ccc1OCc1cccs1,23%,-4,14%,-3,9.3µM*,?
O=C(/C=C/[C@H]1O[C@@H](n2ccc(=O)[nH]c2=O)[C@H](O)[C@@H]1O)NCc1cccc2ccccc12,/,/,-13%,/,/,/
Cc1cccc(/C=N/n2c(COc3ccccc3)n[nH]c2=S)c1,-3%,9,92%,-5,29%,17%
COc1cccc(-c2cc(=O)[nH][nH]2)c1,9%,22*,-12%,24,29%,27%
C=CCOc1ccc(Br)cc1CNC(C)(C)CO,1%,4,-3%,-11,10%,-8%
C/C(=N\Nc1ccc(Cl)c(Cl)c1)c1ccc(-n2ccnc2)cc1,-70%,10,-16%,21,4.7µM*,12µM*
COc1ccc(C)cc1NC(=O)NCCC1=CCCCC1,-9%,-1,-3%,10,55%,15µM*
COc1cc([N+](=O)[O-])ccc1NC(=O)CSc1nc2ccccc2n1-c1ccccc1,8%,1,/,-3,10µM*,8.3µM*
CC(=O)N/N=C(\C)c1cccc(NC(=O)c2cccs2)c1,-20%,1,14%,-2,-11%,18%
O=C(CN(Cc1ccco1)C(=O)CNS(=O)(=O)c1ccc(Cl)cc1)NCC1CCCO1 (stereo not drawn),-1%,-2,-15%,2,0%,1.9µM*
Cc1ccccc1-n1nnnc1SCC(=O)Nc1ccc(N2CCN(C)CC2)cc1,-6%,-1,0%,-16,-2%,-20%
NC(=S)N/N=C/c1c(O)ccc2ccccc12,2%,8,13%,-2,?,4.7µM*
COc1ccc(N(CC(=O)Nc2ccc(OC)c(Cl)c2)S(=O)(=O)c2c(C)noc2C)cc1,9%,-4,1%,-14,27%,8.3µM*
CC1CCN(S(=O)(=O)c2ccc3c(c2)C(=NO)c2cc(S(=O)(=O)N4CCC(C)CC4)ccc2-3)CC1,-2%,6,-22%,-3,5.9µM*,?
C=C1CC(C(=O)N/N=C/c2ccccc2)C1,3%,40*,11%,41*,34%,37%
Cc1ccc(C)n1NC(=O)c1ccccc1[N+](=O)[O-],3%,-2,-10%,-6,-28%,1%
SMILES,SARS PLpro yeast,CHX counter,AMA1-RON2 inh,Shiga toxin inh,Pf growth 96h,Pf growth 48h
Cc1ccc(/C=N\NC(=O)c2ccc3c(c2)OCO3)o1,-2%,37*,21%,53,1.3µM*,66%
CCS(=O)(=O)c1ccc(N=Nc2ccc(O)c3ncccc23)c(OC)c1,16%,11,?,18,?,?
Cc1ccc(S(=O)(=O)N2C[C@H]3C(=O)C[C@@H](c4ccccc4F)N(S(=O)(=O)c4ccc(C)cc4)[C@H]3C[C@H]2c2ccccc2)cc1,/,/,3%,/,/,/
Cc1ccc(S(=O)(=O)N2CCC(=O)N(C(COCc3cccc(Cl)c3)Cc3ccccc3)CC2)cc1 (stereo not drawn),1%,-1,-17%,9,10µM*,8.3µM*
Cc1ccc(-c2nc3ccccc3s2)cc1NC(=S)NC(=O)c1cccc2ccccc12,14%,35*,-1%,80*,?,158%
O=C(CC12CC3CC(CC(C3)C1)C2)NC(=S)N1CCCCC1,?,7,27%,4,9.3µM*,-22%
CC(=O)c1cccc(NC(=O)CSc2ccc(-c3ccc4c(c3)OCO4)nn2)c1,6%,8,9%,3,20%,73%
COc1ccccc1OCC(=O)N/N=C(\C)c1ccc2ccccc2c1,/,/,3%,/,/,/
Cc1ccc(SCc2nnc(N)s2)cc1,13%,10*,-3%,0,4%,19%
COc1ccc2c(c1[N+](=O)[O-])CCC/C2=N/OC(=O)c1ccccc1SC,3%,-1,3%,-12,?,-11%
Clc1ccc(CN2C3=NCCN3c3ccccc32)cc1Cl,-1%,-10,-15%,-22,-26%,?
CC1CC(C)CN(C(=O)COc2ccc([N+](=O)[O-])cc2Cl)C1 (stereo not drawn),-5%,8,-6%,44,?,?
O=P(Cc1ccccn1)(c1ccccc1)c1ccccc1,6%,4,8%,-11,?,-2%
Cc1nn(C)c(C)c1CN(C)S(=O)(=O)c1ccc(F)cc1,12%,-3,6%,-4,-10%,6%
CC(=O)Nc1ccc(Oc2cnc3ccccc3n2)cc1,7%,-1,8%,2,49%,27%
Cc1ccc(C(=O)N2CCCC(CCC(=O)NCc3ccccc3F)C2)cn1 (stereo not drawn),3%,21*,13%,27,3%,22%
COc1ccccc1OCC(=O)NNC(=O)c1cccs1,6%,4,18%,15,53%,-10%
COc1ccc(NC(=O)CCCN2C(=O)C(c3ccccc3)Oc3cccnc32)c(OC)c1 (stereo not drawn),-2%,2,-11%,-3,?,?
COc1ccc(NC(=O)CN(C)C(=O)CNC(=O)Cc2cccc3ccccc23)cc1,?,1,-13%,-3,-1%,0%
COc1ccc2ccccc2c1/C=N/Nc1ccc(Cl)c(C(=O)O)c1,9%,15,-4%,56*,?,-11%
Cc1ccc(C)c(S(=O)(=O)N2CCN(C(=O)[C@H](C)N3C(=O)C4CC=CCC4C3=O)CC2)c1 (stereo partly drawn),-2%,/,-1%,/,?,?
COc1ccc(NC(=O)N2CCCC(C(=O)NCCc3ccccc3)C2)cc1 (stereo not drawn),?,34*,-1%,65*,-16%,20%
COc1ccc(CCNC(=O)c2cc(-c3ccccc3)on2)cc1OC,2%,4,-4%,10,/,-2%
COc1cc(C2Nc3ccccc3C(=O)N2c2ccc3c(c2)OCCO3)ccc1OCC(C)C (stereo not drawn),-3%,31*,0%,61*,/,-22%
CCC1CCC(NC(=O)Nc2cccc(OC)c2)CC1 (stereo not drawn),-3%,52*,-21%,64*,-58%,53%
CC(=O)Nc1ccc(S(=O)(=O)Nc2ccccc2C(=O)N2CCCCC2)cc1,11%,-6,1%,-17,0%,-25%
